An excerpt weighted towards active compounds, which were near 7.8% of everything screened.
Lassa entry inh = Lassa virus entry inhibition; Lassa virus pseudotype entry inhibition, cell reporter; Potency, µM (doses to about 37.9 µM), inactives show top-dose activity change, negative = inhibition, most hits filed as inhibitors; actives 1.2% (n = 300,000); calls by dose curve; tested in HEK293 cells; note: potency is the fitted concentration of half-maximal effect; nearly all actives have a fitted effect of over 50% in size
HCV inh = HCV inhibition; Huh7.5.1 HCVcc-Cre infection, luciferase reporter, 44 h; Potency, µM (top dose mostly 41.8 µM), inactives show at the highest dose activity change, negative = inhibition, hits mostly inhibitors; actives 3.4% (n = 340,000); active = well fitted inhibition curve with a large enough effect; inconclusive = small, poorly fitted or top-dose-only effect, or another doubt; inactive = no such curve, though single readings can be large or run the other way; note: potency is the fitted concentration of half-maximal effect
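Infectious HCV cell culture screen: compound-treated cells (1,000/well, pre-plated 4 h) are infected with HCVcc-Cre at roughly 0.5 moi and grown 44 h. Infection is quantified by luciferase signal after 15 min substrate incubation at room temperature.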
Vaccinia Venus = vaccinia inhibition (Venus reporter); Vaccinia virus Venus reporter expression, fluorescence; Potency, µM (highest dose often 36.5 µM), for the others: top-dose activity change, negative = inhibition, usual class: inhibitors; actives 0.46% (n = 330,000); calls by dose curve; tested in A549 cells; note: potency is the fitted concentration of half-maximal effect; nearly all actives have a fitted effect of over 30% in size
Vaccinia mCherry = vaccinia inhibition (mCherry reporter) | actives 0.63% (n = 310,000) | Vaccinia virus mCherry reporter infection, fluorescence | Potency, µM (doses to about 36.5 µM), inactives show at the highest dose activity change, negative = inhibition, actives largely listed as inhibitors; calls by dose curve; tested in A549 cells; note: potency is the fitted concentration of half-maximal effect; nearly all actives have a fitted effect of over 35% in size
HCMV antiviral = inhibitors of human cytomegalovirus | AID 1259415 | activity change, negative = inhibition, % at 57.5 µM | actives 4.5% (n = 410,000) | HFF cells, HCMV-luciferase reporter, 72 h; active compounds read low; in the data active = activity change below about -60%; inconclusive = no clear call, values can overlap the other calls; inactive = above about -39%
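HFF cells seeded 16 h at 37C, treated with compounds, infected with luciferase-reporter HCMV at MOI 1 PFU/cell; luciferase read at 72 h post infection, normalized to buffer-only and Salinomycin controls.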
MARV entry inh = inhibitors of Marburg virus binding or cell entry. Marburg virus pseudotyped entry inhibition, cell reporter. Potency, µM (titrated, usually from 37.8 µM), inactives show at the highest dose activity change, negative = inhibition, actives largely listed as inhibitors. actives 1.8% (n = 300,000). AID 540276; calls by dose curve; tested in HEK293 cells; note: potency is the fitted concentration of half-maximal effect
* marks the source's active call; other numbers are inactive results; i = inactive; u = inconclusive; x = not tested or not shown; [ ] = dose if it differs, or a comment. % is set by controls: 0 for no effect and ±100 for the full control effect.

SMILES	Lassa entry inh	HCV inh	Vaccinia Venus	Vaccinia mCherry	HCMV antiviral	MARV entry inh
CC(=O)N1CCN(CC(=O)Nc2ccccc2Sc2ccc(Cl)cc2)CC1	5.01µM*	u	-21.7%	-28.1%	-70.7*	-13.7%
COc1ccc(NC(=O)CSc2nnc(NC(=O)Nc3ccccc3)s2)cc1OC	u	x	-8.4%[7.34 µM]	-3.6%[7.34 µM]	28.8	x
NC(=O)Cn1cc(C(=O)COc2ccccc2)c2ccccc21	x	x	x	x	-10.9	x
COc1cc(=O)n2c(c1C(=O)NC(C)c1ccco1)CCN(Cc1ccc3nsnc3c1)CC2 (centres undefined)	x	x	-3.8%	-10.4%	x	x
Cc1ccc(C(=O)Nc2cccc([N+](=O)[O-])c2)cc1S(=O)(=O)Nc1ccc(C(=O)O)cc1	0.8%	6.6%	0.0%	-10.8%	-19.9	7.4%[46.1 µM]
CC1CC(C)CN(CCCNC(=O)CCC(=O)N2CCOc3ccccc32)C1 (centres undefined)	x	2.3%	-7.1%	-22.8%	-64.6*	x
CCCOc1ccc([C@@H]2C3CN(C(=O)OCC)CC=C3C(C#N)=C(N)C2(C#N)C#N)cc1OC (some centres undefined)	10.3µM*	-19.7%	x	x	-21.3	-0.1%
CCCn1c(=O)c2c(nc3n2CCCN3CCc2ccccc2)n(C)c1=O	-23.5%	-25.1%	-18.9%	i	-62.3*	u
COc1ccc(C(=O)N2CCC(C(=O)c3ccc(F)cc3)CC2)cc1	-19.3%	-3.4%	-20.0%	-26.0%	-19.5	u
CC1=C(C(=O)N2CCN(c3cccc(C)c3C)CC2)C2(CCCCC2)OC1=O	u	x	-10.2%	i	-17.7	2.3%[46.1 µM]
C=CC(=O)N1C/C(=C/c2ccc(Cl)cc2)C(=O)/C(=C\c2ccc(Cl)cc2)C1	2.24µM*	4.47µM*	5.62µM*	2.82µM*	-100.0*	u
CC1(C)Oc2ccc3ccc(=O)oc3c2/C(=C/Nc2ccc(O)cc2)C1=O	u	u	u	-29.6%	-84.6*	u
COc1cccc(CNC(=O)C(=O)NCC(c2ccc3c(c2)OCO3)N2CCOCC2)c1 (centres undefined)	7.1%[46.1 µM]	x	-13.7%	-13.8%	-5.4	x
Cc1ccccc1-c1noc(-c2cc(C(C)C)[nH]n2)n1	16.4%[46.1 µM]	x	-7.5%[7.34 µM]	-16.2%[7.34 µM]	38.0	x
COc1ccc(CC(=O)Nc2nc(-c3cc(OC)ccc3OC)cs2)cc1	u	12.6µM*	u	11.2µM*	-22.6	u
CN(C)C(=O)c1nc2ccccc2s1	u	8.2%	11.9%	-3.0%	30.3	u
COCCNc1c2c(nc3c(-c4ccccc4)c(C)nn13)CCCC2	-1.4%	u	x	x	-33.0	u
Cc1ccc(CNC(=O)c2cc(-c3ccc(C)cc3)nc3n[nH]c(-c4ccc(F)cc4)c23)cc1	u	x	1.9%	4.3%	11.4	x
COC(=O)c1cc(CNC(=O)c2ccc(S(=O)(=O)N(C)c3ccccc3)cc2)ccc1OC	-16.0%	3.98µM*	-21.8%	-7.1%	-1.9	-7.9%
COc1cccc(C2C(C(=O)Nc3ccccc3OC)=C(C)Nc3nc4ccccc4n32)c1 (centres undefined)	-13.8%[46.1 µM]	x	-7.9%	-26.6%	-23.0	-0.1%[46.1 µM]
COc1ccccc1-c1noc2nc(OCc3ccc(F)cc3)ccc12	x	x	x	x	14.6	x
COCCNC(=O)c1cccc(Nc2nc(-c3ccccc3)c3cc(Cl)ccc3n2)c1	-1.1%	10µM*	x	x	-32.9	4.7%
COc1ccc(Cn2cc(C(=O)c3ccc(OC)cc3)c(=O)c3cc4c(cc32)OCCO4)cc1	u	x	-6.2%	-9.1%	u	-17.2%[46.1 µM]
CCN(CC)S(=O)(=O)c1ccc2c(c1)nc(CN(C)C(=O)Nc1cccc(Cl)c1)n2C	u	x	-6.2%	-19.8%	u	x
O=[S+]1([O-])C[C@@H](N2CCN(CCO)CC2)[C@@H](COCc2ccccc2)N1	11.6%[46.1 µM]	x	x	x	x	x
SMILES	Lassa entry inh	HCV inh	Vaccinia Venus	Vaccinia mCherry	HCMV antiviral	MARV entry inh
COc1cc(-c2cc3n(C)c(C)c(CCC(=O)O)c(=O)n3n2)cc(OC)c1OC	-1.1%[46.1 µM]	x	3.2%	4.0%	4.2	6.8%[46.1 µM]
Cc1cc(=O)[nH]c2ccc(O)cc12	x	x	-15.8%	-13.6%	x	x
COc1ccc(OC)c(NC(=O)c2cc3c(s2)-c2ccccc2SC3)c1	12.3%[46.1 µM]	x	-12.0%	6.0%	1.0	2.0%[46.1 µM]
CCCN(CC(=O)Nc1cc(Cl)cc(Cl)c1)CC(=O)Nc1ccc(F)c(F)c1F	u	u	u	u	-87.3*	u
Cn1c(=O)c(C(=O)CCl)c(N)n(Cc2ccccc2)c1=O	-8.2%	u	12.6µM*	u	25.6	-15.8%
Nc1nc(N)c2[nH]cnc2n1	x	6.31µM*	-22.9%	-19.2%	x	x
Cc1nc(N)nc(C)c1Cc1ccccc1	-6.7%	2.8%	-11.3%	-17.7%	-35.3	-28.8%[46.1 µM]
CCc1ccc(NC(=O)c2cnc(N3CCN(c4ccccn4)CC3)c3ccccc23)cc1	u	4.47µM*	u	-30.0%	-19.2	u
c1ccc(CNc2nc(CN3CCOCC3)nc3scc(-c4ccccc4)c23)cc1	1.6%	0.1%	6.9%	-13.0%	-0.2	u
O=C(Nc1ccc(N2CCOCC2)cc1)c1cc2c(s1)CCCC2	-13.8%[46.1 µM]	3.98µM*	-27.9%	-19.0%	u	u
CCCCCCOc1ccc(C2C(=O)N(C3CCCCC3)CC(=O)N2CCCC)cc1 (centres undefined)	0.9%[46.1 µM]	x	-14.1%	-6.8%	45.5	x
CCOC(=O)C1(CCc2ccccc2)CCN(Cc2ccc3c(c2)OCCO3)CC1	u	u	-4.6%	-12.6%	-77.0*	u
CCN(CC)C(=O)c1cccc(-c2csc(C(C)(O)c3cccc(OC)c3)n2)c1 (centres undefined)	x	x	-10.2%	i	-77.7*	x
COc1cc(/C=C/C(=O)C2C(=O)C=C(C)OC2=O)cc(OC)c1O (centres undefined)	-28.7%	u	81.8%	58.0%	-90.2*	0.9%
Cc1cccc(-c2cc(C(=O)N/N=C/c3cccnc3)c3ccccc3n2)c1	-8.8%[46.1 µM]	-14.5%	14.2%	u	8.6	u
Cc1ccnc2c1ccc1cccnc12	u	2.24µM*	u	4.47µM*	-98.0*	u
CC(C)NC(=O)CCn1c(SCc2c(F)cccc2Cl)nc2c(sc3ccccc32)c1=O	25.5%[46.1 µM]	x	-9.5%	-13.0%	-11.8	-17.8%[46.1 µM]
COc1ccc(S[C@]2(c3nc(C)no3)CC(=O)N(C(=O)CCc3ccccc3)[C@@H]2c2ccc(OC)cc2)cc1	x	x	x	x	1.3	x
CC(C)(C)[C@]1(O)CCN2CC3c4ccccc4CCc4cccc(c43)[C@@H]2C1 (some centres undefined)	x	x	x	x	x	4.47µM*
C=CCN(CC=C)C(=O)c1ccc2nc(Cc3ccc(OC)c(OC)c3)oc2c1	u	11.2µM*	-13.4%	i	-62.0*	u
COc1ccccc1NC(=S)N1CCN(C/C=C/c2ccccc2)CC1	3.0%	5.1%	-18.2%	-9.1%	-72.2*	0.8%
CCC(C)n1c(=N)c(C(=O)NCc2ccccc2)cc2c(=O)n3cc(C)ccc3nc21 (centres undefined)	0.6%[46.1 µM]	x	-13.6%	-15.4%	-73.3*	1.0%[46.1 µM]
Cc1cc(NCc2ccccn2)nc2ccccc12	17.2%	-10.0%	-9.6%	-1.4%	-6.5	-2.3%

Screening results (PubChem BioAssay)
